From PubChem BioAssay
Calls of active or inactive are those of the source.

Columns and labels:
[1] = anti-His antibody binders, primary screen, artefact control for SMM control protein annotation, biochemical, small-molecule microarray, 635 nm fluorescence (AID 1128); conditions: anti-His Alexa647 antibody binding, higher = more signal;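 further: score merges feature fluorescence with signal-to-noise for each printed compound spot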
[2] = system: Human papillomavirus type 1a E7 protein (residues 1-88); experiment: HPV1a E7 small-molecule binders, primary screen, biochemical, small-molecule microarray, residues 1-88, 635 nm (AID 1129); conditions: small-molecule microarray binding, fluorescence 635 nm; higher = more signal
[3] = target: Focal adhesion kinase 1 (Homo sapiens) (UniProt Q05397); experiment: small-molecule microarray binders of FAK, primary screen, biochemical, 635/667 nm fluorescence, BSA, DTT (AID 1130); conditions: PTK2 binding, 635 nm fluorescence, higher = more signal;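 further: composite of spot emission at 667 nm and signal to noise over triplicate slides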
[4] = system: Fibrinogen (Alexa647-labelled); experiment: fibrinogen binders on compound microarrays, profiling panel, artefact control for SMM control-protein annotation, biochemical, small-molecule microarray, 635/667 nm fluorescence (AID 1131); conditions: fibrinogen-A647 binding fluorescence, higher = more signal;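 further: z-score merges 667 nm fluorescence with per-spot signal-to-noise over triplicate slides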
[5] = target: Follistatin (Homo sapiens) (UniProt P19883); experiment: follistatin binders on small-molecule microarrays, primary screen, biochemical, small-molecule microarray, 635/667 nm fluorescence (AID 1132); conditions: FST binding, 635 nm fluorescence, higher = more signal
[6] = target: Fibroblast growth factor 2 (Homo sapiens) (UniProt P09038); experiment: FGF2 binders on small-molecule microarrays, primary screen, biochemical, small-molecule microarray, 635/667 nm fluorescence (AID 1133); conditions: small-molecule microarray binding, FGF2, fluorescence 635/667; higher = more signal
[7] = mitochondrial membrane potential change in A549 cells, profiling panel, cell-based, JC-1 fluorescence, basal, 24 h, 100 nL (AID 1138); conditions: higher = more signal;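 further: A549 lung adenocarcinoma cells under basal conditions with no added stimulus; test concentration not given here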
Lefty1 = Lefty1 binders on small-molecule microarrays, primary screen, biochemical, small-molecule microarray, 635/667 nm fluorescence (AID 1139); conditions: small-molecule microarray binding, fluorescence 635/667; higher = more signal
[8] = system: wheat germ agglutinin (Triticum aestivum), Alexa647-labelled; experiment: wheat germ agglutinin binders on compound microarrays, profiling panel, artefact control for SMM control-protein annotation, biochemical, small-molecule microarray, 635/667 nm fluorescence (AID 1140); conditions: WGA-A647 binding, 635 nm fluorescence, higher = more signal;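 further: score merges 667 nm feature emission with signal to noise over triplicate slides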
[9] = target: Luciferin 4-monooxygenase (Photinus pyralis) (UniProt P08659); experiment: firefly luciferase enzyme inhibitors, primary screen, biochemical, luminescence, purified enzyme, 2006 set (AID 1141); conditions: SteadyGlo luminescence, 30 min, higher = more signal, called active from +8 up or from −8 down;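 further: cell-free assay with purified firefly luciferase at 100 ng per well in PBS; test concentration not given here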
[10] = system: Wnt5a (protein binding on small-molecule microarray); experiment: Wnt5a binders on small-molecule microarray, primary screen, biophysical, 635/667 nm fluorescence (AID 1142); conditions: 635 nm fluorescence, higher = more signal;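 further: fluorescence read at 667 nm with signal to noise per printed feature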
[11] = cell viability in Huh7 cells, primary screen, cytotoxicity control for HCV replication inhibitor project, CellTiter-Glo luminescence, basal, 48 h (AID 1143); conditions: Huh7 HCV replicon, higher = more signal, called active from +8 up or from −8 down;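 further: Huh7 hepatoma cells carrying a hepatitis C replication reporter with no stimulus; test concentration not given here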
[12] = CREB reporter modulators without forskolin, primary screen, cell-based, PC12, CRE-LacZ reporter, unstimulated (AID 1145); conditions: no forskolin, luminescence, 4.5 h, higher = more signal, called active from +8 up or from −8 down
[13] = CREB reporter modulators under forskolin, primary screen, cell-based, PC12, CRE-LacZ reporter, forskolin-stimulated (AID 1146); conditions: luminescence, 4.5 h, higher = more signal, called active from +8 up or from −8 down;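 further: PC12 cells with 6xCRE LacZ reporter stimulated by forskolin 10 µM; beta-galactosidase reporter signal reflecting CREB driven transcription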
[14] = target: Streptavidin (Streptomyces avidinii) (UniProt P22629); experiment: streptavidin binders on small-molecule microarray, primary screen, artefact control for SMM compound annotation, biophysical, 635/667 nm fluorescence (AID 1147); conditions: streptavidin binding, higher = more signal;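 further: signal reflects streptavidin binding to arrayed compounds as a control protein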
[15] = small-molecule binders of probe aInhba, primary screen, biochemical, small-molecule microarray, 635/667 nm fluorescence (AID 1148); conditions: higher = more signal;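 further: score merges 667nm spot fluorescence with signal-to-noise for antibody binding to printed compounds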
Torsin-1A (Homo sapiens) [16] = target: Torsin-1A (Homo sapiens) (UniProt O14656); experiment: torsin A binders from cell lysate, primary screen, small-molecule microarray, wild-type, 635/667 nm (AID 1149); conditions: COS7 hTOR1A-WT lysate, 635 nm fluorescence, higher = more signal
Torsin-1A (Homo sapiens) [17] = target: Torsin-1A (Homo sapiens) (UniProt O14656); experiment: small-molecule binders of mutant TOR1A in lysate, primary screen, cell lysate, small-molecule microarray, COS7 lysate, 635/667 nm fluorescence (AID 1150); conditions: COS7 hTOR1A mutant lysate, 635 nm fluorescence, higher = more signal;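 further: score pools 667 nm emission and signal to noise measuring lysate protein binding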
[18] = system: Sonic hedgehog protein (Shh); experiment: small-molecule binders of Shh protein, primary screen, biochemical, small-molecule microarray, 635/667 nm fluorescence (AID 1151); conditions: small-molecule microarray binding, 635 nm fluorescence; higher = more signal;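 further: Shh protein binding to compounds spotted on small-molecule microarray slides; score combines spot fluorescence intensity with signal-to-noise across triplicate slides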

Sequence of Follistatin (Homo sapiens) (P19883 whole entry, looked up): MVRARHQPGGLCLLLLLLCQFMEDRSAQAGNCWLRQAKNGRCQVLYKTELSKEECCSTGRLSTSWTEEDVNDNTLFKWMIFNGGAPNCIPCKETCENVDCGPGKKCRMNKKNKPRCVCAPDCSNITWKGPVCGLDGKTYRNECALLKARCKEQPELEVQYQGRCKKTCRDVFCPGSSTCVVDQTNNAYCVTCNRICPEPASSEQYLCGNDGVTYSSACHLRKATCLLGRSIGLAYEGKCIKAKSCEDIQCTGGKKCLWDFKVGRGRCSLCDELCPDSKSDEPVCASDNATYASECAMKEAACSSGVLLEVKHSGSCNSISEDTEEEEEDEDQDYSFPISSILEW
Sequence of Torsin-1A (Homo sapiens) (O14656 whole entry, looked up): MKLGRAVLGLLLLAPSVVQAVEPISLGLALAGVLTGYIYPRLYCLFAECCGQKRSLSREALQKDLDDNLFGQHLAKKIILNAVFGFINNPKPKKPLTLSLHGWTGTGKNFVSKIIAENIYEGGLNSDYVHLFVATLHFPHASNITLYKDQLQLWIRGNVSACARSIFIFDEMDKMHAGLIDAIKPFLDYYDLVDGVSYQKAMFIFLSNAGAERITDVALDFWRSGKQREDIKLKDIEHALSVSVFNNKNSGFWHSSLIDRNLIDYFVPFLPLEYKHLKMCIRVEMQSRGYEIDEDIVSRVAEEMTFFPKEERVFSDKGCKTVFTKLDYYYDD
Sequence of Luciferin 4-monooxygenase (Photinus pyralis) (P08659 whole entry, looked up): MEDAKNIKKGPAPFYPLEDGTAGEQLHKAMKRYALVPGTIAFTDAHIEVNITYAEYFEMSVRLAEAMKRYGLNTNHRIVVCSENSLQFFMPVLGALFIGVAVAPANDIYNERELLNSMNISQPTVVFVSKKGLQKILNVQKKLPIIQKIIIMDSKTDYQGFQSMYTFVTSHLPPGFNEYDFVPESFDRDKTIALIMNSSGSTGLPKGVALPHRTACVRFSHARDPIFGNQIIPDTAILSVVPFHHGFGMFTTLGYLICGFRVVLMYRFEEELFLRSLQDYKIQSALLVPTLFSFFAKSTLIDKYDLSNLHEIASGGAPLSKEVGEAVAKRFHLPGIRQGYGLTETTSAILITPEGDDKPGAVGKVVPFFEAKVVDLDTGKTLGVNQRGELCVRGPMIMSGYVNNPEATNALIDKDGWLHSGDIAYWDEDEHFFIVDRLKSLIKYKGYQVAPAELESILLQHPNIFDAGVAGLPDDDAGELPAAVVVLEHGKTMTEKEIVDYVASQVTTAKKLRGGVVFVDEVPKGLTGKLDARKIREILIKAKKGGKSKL
Sequence of Fibroblast growth factor 2 (Homo sapiens) (P09038 whole entry, looked up): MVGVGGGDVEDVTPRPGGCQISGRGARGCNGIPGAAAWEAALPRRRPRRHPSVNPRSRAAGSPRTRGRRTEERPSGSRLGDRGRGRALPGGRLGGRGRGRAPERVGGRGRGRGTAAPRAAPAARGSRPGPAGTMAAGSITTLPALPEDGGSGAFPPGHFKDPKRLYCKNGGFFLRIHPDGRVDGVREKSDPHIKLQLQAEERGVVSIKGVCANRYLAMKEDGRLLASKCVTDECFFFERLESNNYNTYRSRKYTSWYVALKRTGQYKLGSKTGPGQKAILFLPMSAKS
Sequence of Focal adhesion kinase 1 (Homo sapiens) (Q05397 whole entry, looked up): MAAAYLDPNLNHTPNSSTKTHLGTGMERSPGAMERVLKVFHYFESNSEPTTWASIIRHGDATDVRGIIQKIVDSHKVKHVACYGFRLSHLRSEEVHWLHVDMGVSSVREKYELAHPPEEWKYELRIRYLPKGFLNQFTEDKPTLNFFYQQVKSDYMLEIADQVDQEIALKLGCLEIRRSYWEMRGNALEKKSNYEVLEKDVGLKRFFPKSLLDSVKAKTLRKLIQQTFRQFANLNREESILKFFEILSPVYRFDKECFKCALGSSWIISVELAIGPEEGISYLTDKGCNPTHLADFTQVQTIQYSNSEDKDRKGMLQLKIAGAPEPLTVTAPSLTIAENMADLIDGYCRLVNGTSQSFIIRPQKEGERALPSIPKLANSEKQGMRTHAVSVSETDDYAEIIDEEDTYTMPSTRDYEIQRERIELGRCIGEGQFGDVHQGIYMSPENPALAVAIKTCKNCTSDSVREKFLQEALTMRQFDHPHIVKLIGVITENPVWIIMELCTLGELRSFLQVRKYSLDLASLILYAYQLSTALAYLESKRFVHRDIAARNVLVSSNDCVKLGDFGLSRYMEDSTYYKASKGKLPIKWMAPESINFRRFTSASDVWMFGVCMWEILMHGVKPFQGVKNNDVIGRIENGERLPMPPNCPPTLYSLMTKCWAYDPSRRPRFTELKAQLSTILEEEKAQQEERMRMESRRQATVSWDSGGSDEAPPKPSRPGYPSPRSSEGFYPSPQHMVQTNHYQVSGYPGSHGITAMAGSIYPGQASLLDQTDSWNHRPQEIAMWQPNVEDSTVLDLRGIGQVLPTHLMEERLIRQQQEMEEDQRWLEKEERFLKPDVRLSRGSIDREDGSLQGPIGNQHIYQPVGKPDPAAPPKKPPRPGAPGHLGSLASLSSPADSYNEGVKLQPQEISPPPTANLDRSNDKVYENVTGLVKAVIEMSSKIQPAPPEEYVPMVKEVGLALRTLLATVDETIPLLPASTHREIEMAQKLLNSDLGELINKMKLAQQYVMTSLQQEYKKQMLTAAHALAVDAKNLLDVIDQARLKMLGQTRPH
Sequence of Streptavidin (Streptomyces avidinii) (P22629 whole entry, looked up): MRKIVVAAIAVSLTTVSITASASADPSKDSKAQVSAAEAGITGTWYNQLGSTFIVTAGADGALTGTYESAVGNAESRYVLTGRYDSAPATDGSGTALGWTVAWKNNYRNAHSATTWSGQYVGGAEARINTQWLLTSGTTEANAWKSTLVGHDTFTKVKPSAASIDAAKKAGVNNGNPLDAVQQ

Row | SMILES | composite z-score [1] | composite z-score [2] | composite z-score [3] | composite z-score [4] | composite z-score [5] | composite z-score [6] | z-score [7] | composite z-score (Lefty1) | composite z-score [8] | z-score [9] | composite z-score [10] | z-score [11] | z-score [12] | z-score [13] | composite z-score [14] | composite z-score [15] | composite z-score (Torsin-1A (Homo sapiens) [16]) | composite z-score (Torsin-1A (Homo sapiens) [17]) | composite z-score [18]
1 | CCCCCCc1nc(C2CC2)c(C)c2c1[Si](C(C)C)(C(C)C)OC2 | -0.095 | -1.51 | -0.695 | -0.687 | -0.0256 | -0.0723 | -0.451 | -0.238 | -0.982 | -0.441 (inactive) | -0.0534 | -5.02 (inactive) | 0.236 (inactive) | -0.75 (inactive) | -0.0332 | -0.0494 | 0.277 | 0.305 | 0.0027
2 | CN(C)C(=O)[C@@]1(Cc2ccccc2N=[N+]=[N-])N=C(c2ccc(OCCCO)cc2)O[C@H]1c1ccccc1CN=[N+]=[N-] | 2.23 | 1.23 | 1.02 | 0.831 | 1.21 | 0.512 | 2.31 | 0.633 | 1.45 | -1.92 (inactive) | 0.549 | -3.09 (inactive) | 1.65 (inactive) | -1.39 (inactive) | 1.41 | 0.372 | 0.477 | 1.24 | 0.397
3 | O=C1c2ccccc2[C@](Cc2ccccc2I)(C(=O)NCc2ccccc2)[C@H](c2ccc(CO)cc2)N1Cc1ccccc1C(F)(F)F | -0.77 | -0.455 | -0.328 | -0.373 | -1.2 | -1.36 | 1.11 | -1.22 | -1.12 | -1.09 (inactive) | -0.246 | -2.5 (inactive) | 0.0909 (inactive) | -0.487 (inactive) | -0.409 | -0.0313 | -0.635 | -0.162 | -0.197
4 | C=CC[C@@]12N=C(c3ccc(OCCCO)cc3)O[C@@H]1c1ccccc1CN(Cc1ccccc1)C2=O | 2.93 | 1.18 | 1.05 | 0.639 | 1.33 | 0.761 | -0.309 | 0.239 | 0.65 | -1.79 (inactive) | 0.509 | -4.89 (inactive) | 2.16 (inactive) | -2.5 (inactive) | -0.0929 | 0.174 | 0.376 | 0.294 | 1.91
5 | CCCCO[C@H]1C[C@H]2C(Br)=C[C@@]1(CO)C(=O)[C@]21CO1 | -0.487 | -0.153 | 0.692 | -0.46 | 0.452 | 0.0225 | 0.826 | 0.641 | -0.283 | -0.553 (inactive) | -0.112 | -0.483 (inactive) | 0.577 (inactive) | -0.67 (inactive) | -0.0819 | 0.0714 | 0.0005 | 0.281 | 0.536
6 | C[C@@H]1CC[C@H]2C(=O)N3[C@@H](CC[C@@H](C)[C@@H]3c3cccc(N4CCOCC4)c3)C(=O)N2[C@H]1c1cccc(N2CCOCC2)c1 | 0.181 | 0.978 | 0.0379 | 0.815 | 1.16 | 1.16 | 1.05 | 1.47 | 0.964 | -1.23 (inactive) | -0.0915 | -0.334 (inactive) | 9.59 (active) | -0.84 (inactive) | 0.766 | -0.278 | 1.38 | 0.312 | 0.106
7 | CO[C@@H]1COC(=O)CC=C[C@@H](C)[C@H](OC)COC(=O)CC=C[C@H]1C | 0.0112 | -1.31 | -0.436 | -1.05 | 1.48 | 1.34 | 1.77 | 0.712 | -0.812 | -1.08 (inactive) | -0.0731 | -0.147 (inactive) | -0.658 (inactive) | -0.82 (inactive) | -0.428 | -0.253 | 0.685 | 0.349 | 1.29
8 | C=CC(=O)O[C@@H](Cc1ccccc1)[C@H]1C2C=CCCC=C2CN1Cc1cccc(Cl)c1 (some centres undefined) | -0.0091 | -2.16 | -0.426 | -0.327 | -0.14 | -0.344 | 1.77 | -0.697 | -0.346 | -1.52 (inactive) | -0.172 | -0.904 (inactive) | 1.03 (inactive) | -0.678 (inactive) | -0.575 | -0.082 | -0.471 | 0.393 | -0.0211
9 | Cc1ccc(N2C(=O)c3ccccc3[C@](C)(C(=O)O)[C@@H]2c2ccc(CO)cc2)nc1 | -0.763 | -0.914 | -0.594 | -0.912 | -1.04 | -1.12 | 1.08 | -1.28 | -0.576 | -1.46 (inactive) | -0.56 | -0.718 (inactive) | -0.852 (inactive) | -0.942 (inactive) | -0.519 | -0.267 | 1.11 | -0.144 | -0.751
10 | COc1ccc(-c2ccccc2[C@@H]2N[C@H](C(=O)O)CC[C@H]2C)cc1 | 0.351 | 0.449 | 0.671 | 0.0159 | 0.107 | 0.364 | -0.568 | 0.404 | -0.361 | -0.739 (inactive) | -0.053 | -1.45 (inactive) | 1.01 (inactive) | -0.902 (inactive) | 0.376 | -0.109 | 0.69 | 0.272 | 0.289
11 | CO[C@H]1COC(=O)[C@H](C)NC(=O)CC=C[C@@H](C)[C@H](NS(=O)(=O)c2ccc(C)cc2)COC(=O)CC=C[C@@H]1C | -0.0701 | -0.64 | -0.522 | -1.3 | 1.28 | 0.708 | 0.507 | 1.35 | -0.955 | -0.217 (inactive) | -0.0879 | -0.831 (inactive) | 0.429 (inactive) | -1.27 (inactive) | -0.052 | -0.123 | 0.961 | 0.0627 | 1.38
